Sfp inh: Sfp phosphopantetheinyl transferase inhibition. Biochemical Sfp PPTase activity, qHTS. 310,000 compounds, 3.5% hits. Potency, µM, inactives show largest response in the series, negative = inhibition, usual class: inhibitors. AID 1490;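 further: the enzyme is Sfp with the accession as filed and its product quenches rhodamine fluorescence; potency means the concentration at half of the fitted maximal effect; 0% = enzyme reaction without inhibitor and -100% = no enzyme wells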
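Sfp 15 nM + cpd, 15 min RT; start w/ rhodamine-CoA 5 uM, BHQ-2-YbbR 12.5 uM (final); 50 mM Hepes pH 7.6, 10 mM MgCl2, 0.01% NP-40, 0.01% BSA; read 525/598 nm at 0 and 30 min.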
uPA generation: inhibitors of cell surface uPA generation | 330,000 compounds, 0.31% hits | Potency, µM (doses to about 38.3 µM), without a hit: at the highest dose activity change, negative = inhibition, usual class: inhibitors | cell surface uPA generation assay, qHTS | AID 540303; active means well fitted inhibition curve with a large enough effect; inconclusive means small, poorly fitted or top-dose-only effect; inactive means no such curve, though single readings can be large or run the other way; tested in mouse RAW 264.7 cells; further: potency means the concentration at half of the fitted maximal effect; on the % scale 0 is the no-effect control and ±100 the full control effect; nearly all actives have a fitted effect of over 55% in size
ClpP mod: qHTS Assay for Activators of ClpP; ATP-dependent Clp protease proteolytic subunit (Bacillus subtilis (strain 168)), P80244; purified B. subtilis ClpP, FRET peptide cleavage, 20 min; Potency, µM (titrated, usually from 57.5 µM), inactives show top-dose activity change, negative = active; 340,000 compounds, 1.9% hits; active means well fitted falling curve with a large enough effect; inconclusive means small, poorly fitted or top-dose-only effect; inactive means no such curve, though single readings can be large or run the other way; further: potency means the concentration at half of the fitted maximal effect; the source files actives as falling curves though it sought activators and does not explain the sign; nearly all actives have a fitted effect of over 65% in size
Target sequence (P80244 whole entry, looked up): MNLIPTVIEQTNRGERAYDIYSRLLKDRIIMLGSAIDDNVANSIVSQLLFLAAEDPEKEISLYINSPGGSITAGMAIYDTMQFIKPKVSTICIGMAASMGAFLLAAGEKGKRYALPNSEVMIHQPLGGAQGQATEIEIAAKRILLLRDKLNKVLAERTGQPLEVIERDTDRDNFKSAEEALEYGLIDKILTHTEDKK
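Purified B. subtilis ClpP, 10 microg/mL final in Tris/HCl pH8 with KCl, BSA, glycerol and Tween-20, cleaved an Abz/nitrotyrosine-quenched decapeptide. Fluorescence (ex 320, em 430) was read at 0 and 20 min at room temperature. Delta was normalized to 5.8 microM ADEP and DMSO/no-enzyme controls.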
TCR activator: activators of T cell receptors. primary human leukocytes, anti-CD3, IL-2 HTRF, 48 h. Potency, µM (top dose mostly 9.22 µM), inactives show top-dose activation of IL-2 secretion, hits mostly activators. 330,000 tested, under 10 active; further: % of control where 0% means no effect
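Activity was scored as IL-2 release from primary human leukocytes given only a TCR signal (a-CD3 beads) plus compound for 48 hr. Detection used a two-antibody HTRF format read at 665nm.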
An asterisk follows results filed as active; ! = not active in a repeat; [ ] = dose if it differs, or a comment. In the library only some 4.2% were active in any assay of this set; here they are far more common. Unless noted, the call rests on the fitted dose curve; in most records, active means well fitted curve in the direction sought with a large enough effect; inconclusive means small, poorly fitted or top-dose-only effect, or another doubt; inactive means no such curve, though single readings can be large; an effect the other way counts as inactive or inconclusive.

How did CCc1sc(C(=O)N2CCc3ccccc32)cc1C do in these assays?
Sfp inh: -4%; uPA generation: inconclusive; ClpP mod: -3%; TCR activator: 5%

Results for COc1ccc(CN2CCN(Cc3ccc(Br)cc3)CC2)c(OC)c1OC ?
Sfp inh: 79µM*; uPA generation: 3%; ClpP mod: -5%; TCR activator: 2%

What do the screens show for `CN(C(=O)COC(=O)c1ccc2ccccc2n1)c1ccccc1`?
uPA generation: 1%; ClpP mod: 10µM*; TCR activator: 6%[46.1 µM]

How did COc1ccc(OC)c(N(CC(=O)NCc2ccccc2)S(=O)(=O)c2ccccc2)c1 do in these assays?
ClpP mod: 0%

Results for Cc1ccc(NC(=O)CCN2CCN(C/C=C/c3ccccc3)CC2)cc1C ?
Sfp inh: 89µM*; uPA generation: -6%; ClpP mod: -2%; TCR activator: 8%

How did Cc1ccc(Cl)cc1N1CCN(C(=O)c2cc(S(=O)(=O)N3CCCCC3)cn2C)CC1 do in these assays?
ClpP mod: -3%

How did CC1CCN(c2ccc(-c3cccs3)nn2)CC1 do in these assays?
Sfp inh: -4%; uPA generation: 0.89µM*; ClpP mod: -14%; TCR activator: -4%

Results for COC(=O)CSc1nc2c(c(-c3ccc(C)o3)c1C#N)CCCC2 ?
Sfp inh: 50µM*; ClpP mod: inconclusive

What do the screens show for `N#Cc1c(N2CCN(C(=O)c3ccccc3)CC2)nc(-c2ccccc2)c2c1CCCC2`?
Sfp inh: inconclusive; uPA generation: 0%; ClpP mod: 28µM*; TCR activator: -1%

What do the screens show for `Cc1cc(NC(=O)c2ccc(Cl)cc2)cc(C)c1OCC(=O)N1CCOCC1`?
Sfp inh: 9%; uPA generation: 4µM*; ClpP mod: -1%; TCR activator: 6%

Results for C/C(=N/NC(=O)CNC(=O)COc1ccccc1)c1ccc(Cl)cc1 ?
Sfp inh: 19%; uPA generation: 3%; ClpP mod: -1%; TCR activator: 1%

Results for O=C(O)c1ccccc1N/C=C\[N+](=O)[O-] ?
Sfp inh: 56µM*; uPA generation: 3%; TCR activator: 0%

How did Cc1ccc(-c2csc(N/N=C/c3ccco3)n2)cc1 do in these assays?
Sfp inh: 89µM*; ClpP mod: 0%; TCR activator: -64%

How did O=C(CSc1nc2ccccc2n1CCc1ccccc1)N1CCOCC1 do in these assays?
Sfp inh: 5%; uPA generation: 0%; ClpP mod: 0%; TCR activator: -6%[46.1 µM]

What do the screens show for `COc1ccc(NC(=O)CN2C(=O)NC3(CCCCCC3)C2=O)cc1Cl`?
uPA generation: -6%; ClpP mod: -4%; TCR activator: -1%[46.1 µM]

Results for COCc1cc(=O)n2[nH]c(C)cc2n1 ?
Sfp inh: -6%; uPA generation: -1%; ClpP mod: 18µM*; TCR activator: 4%

What do the screens show for `Cc1ccc(C(C)C)c(OCC(=O)NN=C(CCl)CCl)c1`?
Sfp inh: 50µM*

Results for O=C(Cn1cc(SCc2ccccc2Cl)c2ccccc21)N1CCCCCC1 ?
ClpP mod: -2%

Results for Cc1cccn2c(=O)c3cc(C(=O)N(C)C)n(C)c3nc12 ?
Sfp inh: 12%; uPA generation: -1%; ClpP mod: 16µM*; TCR activator: 4%

What do the screens show for `Cc1ccc(C)n1-c1sccc1C(=O)O`?
Sfp inh: 50µM*; uPA generation: 0%; ClpP mod: 1%; TCR activator: -25%

What do the screens show for `O=C(O)c1ccc2c(c1)C(=O)N(CCc1c[nH]c3ccccc13)C2=O`?
Sfp inh: 10%; uPA generation: -3%; TCR activator: 3%

Results for C=CCn1c(Sc2ncc([N+](=O)[O-])s2)n[nH]c1=O ?
Sfp inh: 10µM*; uPA generation: -12%; ClpP mod: -1%; TCR activator: 6%

Results for O=C(COC(=O)Cn1nnc2ccccc21)Nc1ccccc1Br ?
Sfp inh: -7%; uPA generation: -15%; ClpP mod: 28µM*; TCR activator: -1%[46.1 µM]

Results for Cc1cnc2ccc(I)cc2c1/C=C/c1ccc(N(C)C)cc1 ?
ClpP mod: 0%

Results for CCC(=O)NNC(=S)NC(=O)c1ccc(C)cc1 ?
Sfp inh: 56µM*; ClpP mod: -3%; TCR activator: 0%

What do the screens show for `COc1cccc(-c2nnc3n2N=C(c2c(OC)cccc2OC)CS3)c1`?
Sfp inh: -10%

What do the screens show for `c1ccc(CNc2nc3ccccc3n2CCN2CCOCC2)nc1`?
Sfp inh: 89µM*; uPA generation: -14%; ClpP mod: 1%; TCR activator: -2%

Results for COC(=O)c1ccc(-n2c(CCC(=O)O)ccc2-c2ccccc2)cc1 ?
Sfp inh: inconclusive; uPA generation: -26%; ClpP mod: -5%; TCR activator: -8%

How did CCCn1c2ccccc2c2cnn(CC(=O)Nc3cc(OC)c(OC)c(OC)c3)c(=O)c21 do in these assays?
ClpP mod: -24%

How did O=S(=O)(/N=C(\Sc1ccccc1)c1ccccc1)c1ccc(Cl)cc1 do in these assays?
Sfp inh: 35µM*; ClpP mod: 5%; TCR activator: 1%

How did COc1ccccc1C(=O)Nc1ccc2oc(-c3ccc(F)cc3)nc2c1 do in these assays?
Sfp inh: 50µM*; uPA generation: 1%; ClpP mod: 20µM*; TCR activator: 2%

How did O=C(O)c1cccnc1C(=O)O do in these assays?
Sfp inh: 89µM*!; uPA generation: 9%; ClpP mod: -2%; TCR activator: -2%

How did COc1cc2sc3cc(NCc4ccc(C)o4)ccc3c(=O)c2cc1OC do in these assays?
uPA generation: 13µM*; ClpP mod: 4%; TCR activator: 1%

Results for CCN(Cc1ccccc1)C(=O)C1CCC(CNS(=O)(=O)c2ccc3c(c2)CCCC(=O)N3)CC1 (stereo not given) ?
ClpP mod: 1%

Results for Cc1nc(SCC(=O)Nc2nccs2)c(C#N)c(C)c1C ?
uPA generation: 1µM*; ClpP mod: 5%

What do the screens show for `COc1ccc(/C=C(/NC(=O)c2ccc(OC)c(OC)c2)C(=O)NCCCn2ccnc2)cc1`?
Sfp inh: 2%; uPA generation: 1%; TCR activator: 3%

What do the screens show for `COc1ccc(S(=O)(=O)N(C(=O)c2ccco2)c2cc3sc(=O)oc3c3ccccc23)cc1`?
Sfp inh: 7.9µM*; uPA generation: -2%; ClpP mod: -4%; TCR activator: -9%

Screening results as filed in PubChem BioAssay.
